SMILES strings stand for the structures. Results filed as inconclusive are left out. Calls of active or inactive are those of the source. Calls come from the whole dose curve; as a rule, active = well fitted cell-killing curve with a large enough effect in the repeat runs; inconclusive = weak or mixed curves, or effect the other way; inactive = flat fitted curve, though single readings scatter.
% is set by controls: 0 for no effect and ±100 for the full control effect; potency is the fitted concentration of half-maximal effect.

The nature of the assay: qHTS assay to identify small molecule agonists of the androgen receptor (AR) signaling pathway in the presence of an antagonist - cell viability counter screen (AID 1259379). Note: nearly all actives have a fitted effect of over 25% in size. The settings on record: MDA-kb2 viability, CellTiter-Fluor, 16 h; series mostly up to 92.4 µM; activity change, negative = cytotoxicity: at the top concentration. An excerpt: National Center for Advancing Translational Sciences [NCATS]
NIH Chemical Genomics Center [NCGC]
U.S. Environmental Protection Agency [EPA]
National Institutes of Environmental Health Sciences [NIEHS]
National Toxicology Program [NTP]
U.S. Food and Drug Administration [FDA]
Androgen receptor (AR) is an important member of nuclear receptor family. Its signaling plays a critical role in AR-dependent prostate cancer and other androgen related diseases. Considerable attention has been given in the past decades to develop methods to study and screen for the environmental chemicals that have the potential to interfere with metabolic homeostasis, reproduction, developmental and behavioral functions. Therefore AR binding assay for screening against androgen agonists and antagonists can be used to identify potential endocrine disruptors.
MDA-kb2 cells (from ATCC, deposited by Wilson et al.) are human breast carcinoma cells that were stably transfected with a luciferase reporter gene under control of the MMTV promoter that contains response elements for both androgen receptor (AR) and glucocorticoid receptor (GR). This particular screening for measuring luciferase reporter gene activity using MDA-kb2 cells against Tox21 10K library compounds is a confirmation study on agonist mode screening in the presence of AR-antagonist compound (Nilutamide) at 3.0uM final concentration. The cytotoxicity of the compounds was tested in parallel by measuring the cell viability using CellTiter-Fluor assay system (Promega, Madison, WI) in the same wells.
Tox21 Assay Protocol Summary:
MDA-kb2 cells (cells cultured without CO2) were dispensed at 3,000 cells/well in 4uL of culture medium into white wall/solid-bottom 1536-well plates (Corning Life Sciences, Corning, NY) using a Multidrop Combi (Thermo Fisher Scientific Inc., Waltham, MA) dispenser. The assay plates were incubated at 37C and 0% CO2 for 5hr. One uL of 3.0uM (final concentration) Nilutamide or assay buffer was added using two separate tips of Flying Reagent Dispenser (FRD, Aurora Discovery, San Diego, CA). Then 23nL of compounds dissolved in DMSO at 15 concentrations and positive controls were transferred to the assay plates using a Pintool station (Wako, San Diego, CA). The assay plates were incubated at 37C and 0% CO2 for 16 hr. After 15hr incubation at 37C, 1uL/well CellTiter-Fluor reagent (Promega Corporation) was added to each well of the assay plates using FRD. After 1hr incubation at 37C and 0% CO2, the fluorescence signal was measured using a ViewLux plate reader (PerkinElmer, Shelton, CT).
With `CCOC(=O)CBr`, the “activity change, negative = cytotoxicity” value is -0.203% (inactive).

For `CC(C)=CCOc1c2occc2cc2ccc(=O)oc12`, the “activity change, negative = cytotoxicity” value is -2.1% [at 42.5 µM] (inactive).

`O=[N+]([O-])c1ccc(F)c([N+](=O)[O-])c1`: the Potency is 27.6 µM (active).

Regarding `CCOc1ccc(C(C)(C)COCc2cccc(Oc3ccccc3)c2)cc1`, the “activity change, negative = cytotoxicity” value is -0.906% (inactive).

Take `CC(C)(CCl)C(=O)Cl`: the “activity change, negative = cytotoxicity” value is -4.98% (inactive).

`N#CCC#N`: the “activity change, negative = cytotoxicity” value was 2.07% (inactive).

On to `CCN(C)N=O`, for which the “activity change, negative = cytotoxicity” value is 3.19% (inactive).

On to `O=C1C(Cl)C(CCl)CN1c1cccc(C(F)(F)F)c1` (stereo not given), for which the “activity change, negative = cytotoxicity” value is -2.37% (inactive).

Turning to `CC(C)O.CC(C)O.OCCN(CCO)CCO.OCCN(CCO)CCO.[Ti]`, the “activity change, negative = cytotoxicity” value is -2.22% (inactive).

Consider `N#CCc1ccccc1`, for which the “activity change, negative = cytotoxicity” value is 3.36% (inactive).

On to `CCC(Cl)CCl` (stereo not given), for which the “activity change, negative = cytotoxicity” value was -0.341% (inactive).

Consider `CCC(COC(=O)c1cc(OC)c(OC)c(OC)c1)(c1ccccc1)N(C)C` (stereo not given), for which the “activity change, negative = cytotoxicity” value is -3.72% [at 42.5 µM] (inactive).

Consider `O=C(NC(=O)c1c(F)cccc1F)Nc1ccc(OC(F)(F)C(F)OC(F)(F)F)c(Cl)c1` (stereo not given), for which the “activity change, negative = cytotoxicity” value was -0.14% [at 42.5 µM] (inactive).

For the compound `C=CCC1([C@H](C)CCC)C(=O)NC(=O)NC1=O`, the “activity change, negative = cytotoxicity” value was 0.717% (inactive).

Take `COC(N)=O`: the “activity change, negative = cytotoxicity” value is -2.17% (inactive).

Consider `CCOc1nc(F)cc2nc(S(=O)(=O)Nc3c(Cl)cccc3Cl)nn12`, for which the “activity change, negative = cytotoxicity” value is 1.44% (inactive).

As to `Cc1ccccc1CCl`, the “activity change, negative = cytotoxicity” value was 4.67% (inactive).

For the compound `O=S1OC[C@@H]2[C@H](CO1)[C@]1(Cl)C(Cl)=C(Cl)[C@@]2(Cl)C1(Cl)Cl` (stereo not given in full), the “activity change, negative = cytotoxicity” value is -8.07% (inactive).

With `CCCCN(N=O)C(=N)N[N+](=O)[O-]`, the “activity change, negative = cytotoxicity” value was -1.37% (inactive).

Take `Clc1cc(C(Cl)(Cl)Cl)cnc1Cl`: the Potency is 24.3 µM (active).

`CCC(C)(NC(=O)c1cc(Cl)c(C)c(Cl)c1)C(=O)CCl` (stereo not given): the Potency was 61.5 µM (active).

Turning to `c1ccc(CN2CCNCC2)cc1`, the “activity change, negative = cytotoxicity” value was -3.04% [at 240 µM] (inactive).

With `Cc1ccc2ccccc2c1`, the “activity change, negative = cytotoxicity” value is -3.53% (inactive).

On to `CCO[C@H]1O[C@@H]2OC3(C)CC[C@H]4[C@H](C)CC[C@@H]([C@H]1C)[C@@]24OO3`, for which the “activity change, negative = cytotoxicity” value is -0.773% [at 42.5 µM] (inactive).

In the case of `c1cc2ccc3cccc4ccc(c1)c2c34`, the “activity change, negative = cytotoxicity” value was 0.012% (inactive).

With `CC(=O)NC1CCSC1=O` (stereo not given), the “activity change, negative = cytotoxicity” value was -0.614% [at 42.5 µM] (inactive).

For `O=C(O)C(F)(F)C(F)(F)C(F)(F)C(F)(F)C(F)(F)C(F)(F)C(F)(F)C(F)(F)C(F)(F)C(F)(F)F`, the “activity change, negative = cytotoxicity” value is 0.482% (inactive).

With `C=CC(=O)OCCCCO`, the “activity change, negative = cytotoxicity” value was -4.27% (inactive).

As for `CCOP(=O)(OCC)Oc1ccc([N+](=O)[O-])cc1`, the “activity change, negative = cytotoxicity” value was -12.1% (inactive).

`CCOP(O)OCC`: the “activity change, negative = cytotoxicity” value was -0.849% (inactive).

Turning to `CCCCC(CC)COP(=O)(Oc1ccccc1)Oc1ccccc1` (stereo not given), the “activity change, negative = cytotoxicity” value was 1.61% (inactive).

Regarding `CC(C)(Cl)[N+](=O)[O-]`, the “activity change, negative = cytotoxicity” value was 1.3% (inactive).

On to `Clc1ccc(C2(Cn3cncn3)CC(Br)CO2)c(Cl)c1` (stereo not given), for which the “activity change, negative = cytotoxicity” value is -12.6% (inactive).

Regarding `Cl/C=C\Cl`, the “activity change, negative = cytotoxicity” value is 2.05% (inactive).

In the case of `O=S(=O)(Cl)c1ccccc1`, the “activity change, negative = cytotoxicity” value is 1% (inactive).

On to `O=C(NCc1cccnc1)Nc1ccc([N+](=O)[O-])cc1`, for which the “activity change, negative = cytotoxicity” value is -3.13% (inactive).

For the compound `O=Cc1ccc(Cl)cc1Cl`, the “activity change, negative = cytotoxicity” value was 0.707% (inactive).

For the compound `CCCCc1c(C)nc(NCC)nc1OS(=O)(=O)N(C)C`, the “activity change, negative = cytotoxicity” value was -12.6% (inactive).

In the case of `Cc1ccc(-c2c(Cl)nc(C#N)n2S(=O)(=O)N(C)C)cc1`, the Potency was 48.5 µM (active).

As for `CC(=O)[C@H]1CC[C@H]2[C@@H]3CC[C@H]4C[C@](C)(O)CC[C@]4(C)[C@H]3CC[C@]12C`, the “activity change, negative = cytotoxicity” value was 4.86% [at 42.5 µM] (inactive).

The values above are taken from PubChem BioAssay (Tox21).
